# Bioassay records: PubChem BioAssay, The Scripps Research Institute Molecular Screening Center
# Sampled rows, rich in hits. Any-hit rate of the full collection: about 4.8%.
# ssDAF-12 act: activators of S. stercoralis DAF-12 nuclear receptor | AID 652126 | 1% of 370,000 active | HEK293 ssDAF-12/GRIP1 lit1-tk-luc reporter, luminescence; % of 3 µM dafachronic acid response | activation, % at 6.8 µM;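 active = activation above the mean over all tested compounds plus 3 SD, cut at about 0.9% in these data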;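 also: 0% = DMSO-only wells and 100% = 3 µM delta7-dafachronic acid wells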
# hcDAF-12 act: activators of H. contortus DAF-12 nuclear receptor | HEK293 hcDAF-12 lit1-tk-luc reporter, luminescence; 0% DMSO, 100% Δ7-dafachronic acid | activation, % at 6.8 µM | 1.4% of 370,000 active;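 active = activation above the mean of all tested compounds plus 3 SD, cut at about 5.5% in these data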;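 also: 100% = response to 3 µM Δ7-dafachronic acid high control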
# DAX1 inh-1: inhibitors of human orphan nuclear receptor DAX1 (NR0B1); P51843; HEK293 Gal4-DAX1 luciferase reporter, luminescence; inhibition, % at 6.75 µM; 0.99% of 340,000 active; AID 504766;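 active = inhibition above the mean over all tested compounds plus 3 SD, cut at about 4.2% in these data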;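 also: 0% = DAX1-transfected cells with DMSO and 100% = empty-vector control cells with DMSO; inhibition shows as a rise in luminescence from relieved DAX1 repression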
# Target sequence (P51843 207-470 limits assumed): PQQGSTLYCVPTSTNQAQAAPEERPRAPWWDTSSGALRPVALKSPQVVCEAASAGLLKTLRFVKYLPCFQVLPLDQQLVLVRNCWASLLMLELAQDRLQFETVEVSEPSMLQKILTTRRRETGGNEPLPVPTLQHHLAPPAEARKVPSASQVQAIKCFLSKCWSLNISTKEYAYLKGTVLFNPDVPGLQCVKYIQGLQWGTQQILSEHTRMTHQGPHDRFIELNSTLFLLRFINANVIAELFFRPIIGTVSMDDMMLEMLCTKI
# SMARCA2 act: SMARCA2 function activation, primary screen; 1% of 370,000 active; AID 652017; MG213 cells, MMTV-luciferase reporter, dexamethasone, overnight; activation, % at 9.1 µM; in the data active = activation above about 7.8%;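 also: 0% = vehicle wells and 100% = reference activator wells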
# hgDAF-12 ag: hgDAF-12 agonism, primary luciferase screen; HEK293 GAL4-hgDAF12 UAS-luciferase reporter, agonist luminescence; normalized to butyrate control; activation, % at 6.8 µM; 1.8% of 370,000 active; AID 687014;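 active = activation above a cutoff set at the mean of all screened compounds plus 3 SD, cut at about 10% in these data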;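 also: 0% = DMSO wells and 100% = sodium butyrate wells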
# DAX1 inh-2: blocks DAX1 repression of SF-1 activated StAR promoter; HEK293T StAR-luciferase reporter, SF-1/DAX-1 repression relief; inhibition, % at 6.8 µM; 1.1% of 370,000 active;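 active = inhibition above the mean over all tested compounds plus 3 SD, cut at about 3.6% in these data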;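 also: 0% = DAX-1 cells with DMSO and 100% = cells lacking DAX-1 with DMSO; higher inhibition means more luminescence from relief of DAX-1 repression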
# SMARCA2 conf: SMARCA2 activation, confirmation screen | shares compounds with SMARCA2 act | MG213 cells, MMTV-luciferase with dexamethasone, luminescence, overnight; MG213 cells expressing E1A, Rb sequestered; DMSO wells 0%, reference activator 100% | activation, % at 9.1 µM | 30% of 3,500 active;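 active = activation above its plate's cutoff, the mean activation of tested wells plus 3 SD, cut at about 7.9% in these data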
# VP16 Luc act: activates GAL4-VP16 luciferase, flagging SMARCA2 activator hits. AID 686939. activation, % at 9.1 µM. HEK293 GAL4-VP16 pG5luc reporter, luciferase luminescence; scaled: DMSO wells 0%, SAHA wells 100%. shares compounds with SMARCA2 act. 41% of 3,500 active;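 active = activation above the solvent-only control well mean plus 3 SD, averaged across control plates, cut at about 5.2% in these data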
# * marks the source's active call; other numbers are inactive results; / = not tested or not shown.
SMILES,ssDAF-12 act,hcDAF-12 act,DAX1 inh-1,SMARCA2 act,hgDAF-12 ag,DAX1 inh-2,SMARCA2 conf,VP16 Luc act
Cc1ccc(S(=O)(=O)N2CCCCC2)cc1NC(=O)CN1C(=O)c2ccccc2S1(=O)=O,-0.9,-2.2,0.3,0.2,0.2,-0.3,/,/
O=C(Nc1ncccn1)c1ccc([N+](=O)[O-])o1,-1.1,-1.7,0.9,14.7*,0.2,-1.8,10.0*,0.8
COCCCN(CC(=O)NCc1ccccc1)S(=O)(=O)c1ccc(C)cc1,-1.3,-1.1,1.2,0.2,0.8,-0.7,/,/
CC(C)(C)S(=O)N1Cc2cc(C(=O)NCCCN3CCOCC3)nc(-c3cccc(-c4cc5ccccc5o4)c3)c2[C@@H]1CCO (stereo partly specified),-1.4,-1.2,/,-1.1,-2.3,-2.1,/,/
C/C(=N/NC(=O)c1ccco1)c1cccc(NC(=O)c2ccc(C)o2)c1,-0.5,2.4,1.5,8.8*,12.6*,1.0,-0.6,2.8
O=C1NC2c3c(I)sc(I)c3C(=O)C2O1 (stereo unspecified),-1.7,-0.6,0.1,8.7*,2.2,-0.7,-3.9,0.0
CC(=O)Nc1ccc(S(=O)(=O)NCC2CC3CCC2C3)cc1 (stereo unspecified),-1.9,-2.0,-0.7,-4.8,-4.5,-0.2,/,/
O=C(Nc1nnc(-c2ccccc2Cl)o1)c1ccco1,-0.6,3.8,0.3,0.4,9.9,0.0,/,/
COCc1[nH]nc2c1C1(CCSCC1)C(C#N)=C(N)O2,-1.6,-0.2,0.3,-2.1,2.8,0.2,/,/
CC1CCN(CCCNC(=O)C2CC(=O)N(C3CCCCCC3)C2)CC1 (stereo unspecified),-1.3,-0.8,1.1,-2.6,2.3,-0.2,/,/
CCOC(=O)CSc1nc2ccccc2n2c(C)nnc12,-1.4,0.2,-0.2,-2.9,-3.8,-0.4,/,/
N/N=C(/Cc1nc2ccccc2[nH]1)c1ccc([N+](=O)[O-])cc1,-0.3,-1.3,0.3,8.2*,4.7,1.4,4.4,5.9*
CC/S(=N\S(=O)(=O)c1ccc(C)cc1)c1ccccc1 (stereo unspecified),-1.2,-0.6,0.1,8.1*,1.8,0.5,-3.7,-1.3
C=CCn1c(SCC(=O)N2CCN(C(=O)OCC)CC2)nc2c([nH]c3ccccc32)c1=O,0.8,4.7,1.2,-4.0,-1.1,0.6,/,/
CCCC(=O)Nc1ccccc1NC(=O)c1ccc(OCC)cc1,-0.8,0.3,1.3,0.9,3.1,-0.4,/,/
O=C(Nc1ccc(CN2CCCCC2)cc1)c1cccc(F)c1,-1.8,1.7,-0.2,-0.7,4.9,0.7,/,/
Cc1nnc(NC(=O)c2ccc3c(c2)OCO3)s1,-0.1,2.6,3.1,10.3*,12.4*,2.8,7.0,9.5*
O=C(NCCCl)Nc1ncn[nH]1,-0.9,-1.1,2.2,-4.0,-3.0,-0.3,/,/
CCOC(=O)C1C(=O)CC(C)(O)C(C(=O)OCC)C1c1ccc(N(CC)CC)cc1 (stereo unspecified),-1.2,-1.6,-1.2,-2.0,-0.5,-1.4,/,/
Cc1cc(C)cc(Nc2ccc(C(=O)O)cc2N)c1,-1.1,0.4,-2.9,-1.0,2.4,-0.2,/,/
CC(C)CCN(C(=O)c1ccccn1)c1c(N)n(Cc2ccccc2)c(=O)[nH]c1=O,-1.2,1.1,-0.4,8.3*,0.5,0.4,-5.2,0.3
COc1ccc(-c2ccc(SCC(=O)N3c4ccccc4CC3C)nn2)cc1OC (stereo unspecified),-2.1,-1.0,-2.3,13.2*,0.4,-0.3,1.9,4.1
COc1ccc(N)c2c1C(=O)c1ccccc1C2=O,-0.9,0.3,-0.6,8.3*,2.6,1.0,15.5*,4.9
CC(C)C[C@H](NC(=O)N1CC(=O)Nc2ccccc21)C(=O)N[C@H](Cc1c[nH]c2ccccc12)C(=O)O,-0.3,3.8,3.2,-2.6,0.9,1.2,/,/
O=C(CSc1ccccn1)Nc1ccc2c(c1)OCCO2,0.2,2.4,3.9,8.4*,10.1,1.4,8.4*,11.8*
SMILES,ssDAF-12 act,hcDAF-12 act,DAX1 inh-1,SMARCA2 act,hgDAF-12 ag,DAX1 inh-2,SMARCA2 conf,VP16 Luc act
COc1ccccc1Nc1nc(N)nc(CSC(=S)N2CCN(c3ccccc3)CC2)n1,-0.5,-1.1,2.4,8.7*,-2.8,-0.2,-6.8,-0.1
CCC1C/C(=C\c2cccnc2)C(=O)/C(=C/c2cccnc2)C1 (stereo unspecified),-3.9,-10.2,-5.0,-11.8,-13.4,-4.5,/,/
Cc1ccc(NC(=O)Nc2cnccn2)cc1,-0.1,-0.3,1.7,10.0*,7.8,4.3*,4.2,3.7
c1ccc(SCc2cc(-c3ccccc3)no2)cc1,0.0,3.8,3.9,5.4,8.2,1.5,/,/
N#Cc1ccccc1COC(=O)c1ccc2c(c1)OCCO2,-1.2,-1.4,2.0,4.8,1.0,0.7,/,/
c1ccc2c(N3CCOCC3)nc(N3CCOCC3)nc2c1,-1.3,-0.4,-0.5,0.6,1.0,-0.2,/,/
CCOC(=O)/C=C/C(=O)N1CCc2ccccc21,-0.9,3.1,-1.3,7.3,0.4,-0.7,/,/
COc1ccc2c(c1OC)C(=O)N1c3cccc(Cl)c3C(=O)OC21 (stereo unspecified),-0.4,-1.0,-1.6,-0.7,1.1,0.3,/,/
COc1ccc(CNC(=O)C[C@H]2C[C@H](C(=O)N3CCCCC3)[C@@]3(CCc4ccccc4)c4[nH]c5cc(-c6ccco6)ccc5c4CCN3C2=O)cc1OC,/,/,-1.0,/,/,/,/,/
Clc1ccc(-c2nc3ccc(Cl)cn3c2Cc2ccsc2)cc1,-0.6,1.1,/,10.9*,11.1*,3.8*,8.9*,5.0
Cc1cc(NC(=O)CCS(=O)(=O)c2nc(-c3ccccc3)cc(C(F)(F)F)n2)no1,-0.7,-1.6,-1.1,9.3*,-2.5,0.3,-15.1,2.8
Clc1ccc(OCCSc2ncccn2)cc1,-0.2,1.4,2.9,8.0*,9.6,1.6,7.3,5.5*
CC(C)(C)c1ccc(-c2nnc(SCC(=O)NC3CC3)o2)cc1,-0.9,2.0,0.3,9.0*,7.5,3.1,0.1,5.5*
O=C(CSc1ccccc1)NC1CCCCCCC1,-0.5,1.2,0.1,1.6,3.7,1.5,/,/
CC1=C(C(=O)OCc2ccccc2)C(c2ccccc2-c2ccccc2)NC(=O)N1CCCCCC(=O)O (stereo unspecified),-0.9,-2.2,0.2,-0.7,-0.5,0.5,/,/
Cc1occc1C(=O)NNC(=O)C1CC1,-0.9,0.3,1.0,9.5*,-2.1,1.2,5.9,1.1
CCN(CC)C(=S)SCC(=O)Nc1nc(=O)c2ccccc2s1,-1.3,-0.4,0.2,8.5*,0.2,0.8,1.7,1.8
Cc1cccc(C(=O)OC2CCOC2=O)c1C (stereo unspecified),-0.5,-0.8,-0.6,-2.7,0.3,0.1,/,/
